This is an account of results in PubChem BioAssay AID2515 (National Center for Advancing Translational Sciences (NCATS), 2010).

The experiment addresses Luciferin 4-monooxygenase (Photinus pyralis) (UniProt P08659). As to the kind of experiment: Counterscreen Assay for Enhancers of SMN2 Splice Variant Expression: Interaction with Luciferase Reporter for Probe SAR. As to conditions: purified firefly luciferase, luminescence inhibition. From the text:
NIH Chemical Genomics Center [NCGC] NIH Molecular Libraries Probe Production centers Network [MLPCN] MLPCN Grant: R03 MH084179-01 Assay Submitter (PI): Elliot Androphy NCGC Assay Overview: Spinal muscular atrophy (SMA) is caused by insufficient levels of the survival motor neuron protein SMN. The SMN locus on chromosome 5q13 contains two inverted copies of SMN called SMN1 and SMN2 which are 99% identical at the amino acid level. SMN1 is a fully functional protein and SMN2 skips exon 7 90% of the time. Skipping of exon 7 produces non-functional protein product. 10% of the SMN2 protein includes exon 7 and is fully functional. In the SMA disease state, mutations in the SMN1 locus are the cause of the disease state. […]
NCGC Assay Protocol Summary: The primary screen utilizes a luciferase reporter gene assay, combining the promoter and splicing based cassettes in tandem with the major portion of the native SMN1 cDNA, and then transfected into HEK293 cells. […] Sequence, Parameter, Value, Description (1) Reagent, 2.5 uL, Enzyme in buffer (note A) (2) Compound, 23 nL, From stock solutions (3) Time, 5 minutes, Room temp (4) Reagent#2.5 ul, Luciferase detection reagent (note B) (5) Detector, 1 sec integrate, Luminescent read on Viewlux (note C) Sigma enzyme (1 mg) considered to be MW 61,000 diluted in 357 ul assay buffer to 50 uM stock. […]
On the technique in general: Counterscreens check selectivity or assay interference.

SMILES strings stand for the structures. Inconclusive results are not listed. The source made the active and inactive calls. Calls come from the whole dose curve; as a rule, active = well fitted inhibition curve with a large enough effect; inconclusive = small, poorly fitted or top-dose-only effect; inactive = flat fitted curve, though single readings scatter.

Luciferin 4-monooxygenase (Photinus pyralis), sequence (P08659 whole entry, looked up, canonical isoform): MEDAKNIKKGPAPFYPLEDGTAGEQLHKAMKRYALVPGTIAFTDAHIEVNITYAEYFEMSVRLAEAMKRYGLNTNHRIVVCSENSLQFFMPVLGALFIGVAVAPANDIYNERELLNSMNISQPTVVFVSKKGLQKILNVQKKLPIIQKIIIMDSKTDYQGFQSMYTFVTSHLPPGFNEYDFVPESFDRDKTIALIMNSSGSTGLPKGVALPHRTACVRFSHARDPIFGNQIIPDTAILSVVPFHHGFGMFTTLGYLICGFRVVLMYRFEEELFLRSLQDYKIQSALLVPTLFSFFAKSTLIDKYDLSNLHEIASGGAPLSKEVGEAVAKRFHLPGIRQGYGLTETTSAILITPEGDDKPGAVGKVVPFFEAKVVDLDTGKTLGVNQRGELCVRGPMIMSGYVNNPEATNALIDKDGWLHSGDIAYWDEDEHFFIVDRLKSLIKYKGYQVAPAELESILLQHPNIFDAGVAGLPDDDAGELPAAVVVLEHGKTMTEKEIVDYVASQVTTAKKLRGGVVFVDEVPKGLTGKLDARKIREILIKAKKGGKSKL

With `Brc1ccc(-c2csc(N3CCCCC3)n2)cc1`, the Potency was 17.9 µM (active).
